Assay results: the supplement of paper PMC11732987, “Enantioselective OTUD7B fragment discovery through chemoproteomics screening and high-throughput optimisation” (Communications Chemistry, 2025)

What was measured:
Test in all cases: log2 ratio of Biotin-Ahx-Ub-VS probe labelling (fragment/DMSO); higher = less target engagement (more negative = stronger competition), active = hit call of the paper (q ≤ 0.05, log2 ratio ≤ -1)
Details in all cases: compound concentration: 200 uM; treatment time: 3 h
[1] = biological target: USP34 (UniProt Q70CQ2)
Procedure, shortened: (§1)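 HEK293T lysate (495 µg per sample, in Tris/CHAPS/IGEPAL buffer with protease inhibitors) was exposed in triplicate for 3 h to fragment at 200 µM or to vehicle, then to Biotin-Ahx-Ub-VS at 0.5 µM final for 1 h. Labelled DUBs were enriched on NeutrAvidin, digested with LysC and trypsin, and analysed by diaPASEF LC-MS/MS. Spectronaut label-free quantities were normalised to the global median, and values are average log2 ratios of fragment over vehicle from an unpaired t-test. Only proteins with ≥2 unique peptides were used.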

[2] = biological target: T1, USP36 (UniProt Q9P275)
T1 sequence (whole entry): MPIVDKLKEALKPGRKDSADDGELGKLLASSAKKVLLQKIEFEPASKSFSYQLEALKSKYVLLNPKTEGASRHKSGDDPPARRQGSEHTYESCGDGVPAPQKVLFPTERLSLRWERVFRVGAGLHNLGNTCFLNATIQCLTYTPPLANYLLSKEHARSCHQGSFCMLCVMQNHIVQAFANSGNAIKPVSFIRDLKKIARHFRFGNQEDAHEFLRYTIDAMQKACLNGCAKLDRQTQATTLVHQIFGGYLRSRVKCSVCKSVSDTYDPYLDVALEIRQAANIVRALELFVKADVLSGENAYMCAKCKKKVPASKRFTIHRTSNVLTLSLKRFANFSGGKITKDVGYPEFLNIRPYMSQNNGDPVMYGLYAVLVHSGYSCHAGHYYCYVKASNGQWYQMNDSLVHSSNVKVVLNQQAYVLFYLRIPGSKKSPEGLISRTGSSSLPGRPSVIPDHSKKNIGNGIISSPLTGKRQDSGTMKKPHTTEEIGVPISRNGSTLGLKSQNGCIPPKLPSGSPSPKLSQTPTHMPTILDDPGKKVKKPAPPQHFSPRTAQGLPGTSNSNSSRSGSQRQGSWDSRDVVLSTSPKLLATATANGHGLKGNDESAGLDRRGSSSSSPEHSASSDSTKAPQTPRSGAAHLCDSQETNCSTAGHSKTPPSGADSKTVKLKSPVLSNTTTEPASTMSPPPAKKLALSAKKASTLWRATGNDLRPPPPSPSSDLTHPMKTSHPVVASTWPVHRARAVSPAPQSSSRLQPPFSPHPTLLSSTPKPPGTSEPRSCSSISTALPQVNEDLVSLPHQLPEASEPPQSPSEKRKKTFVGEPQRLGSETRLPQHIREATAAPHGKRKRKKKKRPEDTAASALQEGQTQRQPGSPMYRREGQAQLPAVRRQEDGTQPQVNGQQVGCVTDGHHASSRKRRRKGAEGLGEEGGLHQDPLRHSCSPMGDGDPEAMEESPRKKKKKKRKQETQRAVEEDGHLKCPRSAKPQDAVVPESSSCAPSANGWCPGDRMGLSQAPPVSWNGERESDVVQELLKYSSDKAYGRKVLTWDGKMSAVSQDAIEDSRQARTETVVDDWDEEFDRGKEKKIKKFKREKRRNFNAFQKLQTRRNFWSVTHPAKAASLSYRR
Procedure, shortened: as §1

[3] = biological target: T2, USP38 (UniProt Q8NB14)
T2 sequence (whole entry): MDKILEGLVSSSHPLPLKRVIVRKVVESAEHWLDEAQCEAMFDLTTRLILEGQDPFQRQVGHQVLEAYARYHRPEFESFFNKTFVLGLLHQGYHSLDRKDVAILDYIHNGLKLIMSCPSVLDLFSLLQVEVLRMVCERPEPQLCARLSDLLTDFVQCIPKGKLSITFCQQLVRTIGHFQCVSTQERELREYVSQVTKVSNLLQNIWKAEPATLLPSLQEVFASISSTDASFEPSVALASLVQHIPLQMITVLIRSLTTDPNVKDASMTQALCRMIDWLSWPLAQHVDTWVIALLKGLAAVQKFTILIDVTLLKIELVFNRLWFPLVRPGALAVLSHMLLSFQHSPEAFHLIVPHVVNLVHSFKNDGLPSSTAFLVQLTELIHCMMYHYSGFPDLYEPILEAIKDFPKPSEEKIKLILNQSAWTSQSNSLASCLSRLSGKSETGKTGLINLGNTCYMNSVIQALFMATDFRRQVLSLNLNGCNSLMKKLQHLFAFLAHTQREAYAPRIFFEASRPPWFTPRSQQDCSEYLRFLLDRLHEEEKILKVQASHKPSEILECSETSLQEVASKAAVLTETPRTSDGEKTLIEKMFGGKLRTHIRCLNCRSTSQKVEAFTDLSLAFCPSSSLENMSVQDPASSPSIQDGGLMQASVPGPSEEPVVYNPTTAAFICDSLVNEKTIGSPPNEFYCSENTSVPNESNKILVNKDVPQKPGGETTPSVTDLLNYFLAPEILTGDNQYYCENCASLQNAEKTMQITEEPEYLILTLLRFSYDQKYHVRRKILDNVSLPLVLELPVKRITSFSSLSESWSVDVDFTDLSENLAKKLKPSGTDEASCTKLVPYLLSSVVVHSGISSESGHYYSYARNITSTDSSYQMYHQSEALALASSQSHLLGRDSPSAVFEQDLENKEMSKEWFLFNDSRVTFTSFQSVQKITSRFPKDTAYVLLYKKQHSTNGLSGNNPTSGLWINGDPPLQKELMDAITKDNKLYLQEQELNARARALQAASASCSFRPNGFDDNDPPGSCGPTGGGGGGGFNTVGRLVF
Procedure, shortened: as §1

[4] = biological target: T3, USP39 (UniProt Q53GS9)
T3 sequence (whole entry): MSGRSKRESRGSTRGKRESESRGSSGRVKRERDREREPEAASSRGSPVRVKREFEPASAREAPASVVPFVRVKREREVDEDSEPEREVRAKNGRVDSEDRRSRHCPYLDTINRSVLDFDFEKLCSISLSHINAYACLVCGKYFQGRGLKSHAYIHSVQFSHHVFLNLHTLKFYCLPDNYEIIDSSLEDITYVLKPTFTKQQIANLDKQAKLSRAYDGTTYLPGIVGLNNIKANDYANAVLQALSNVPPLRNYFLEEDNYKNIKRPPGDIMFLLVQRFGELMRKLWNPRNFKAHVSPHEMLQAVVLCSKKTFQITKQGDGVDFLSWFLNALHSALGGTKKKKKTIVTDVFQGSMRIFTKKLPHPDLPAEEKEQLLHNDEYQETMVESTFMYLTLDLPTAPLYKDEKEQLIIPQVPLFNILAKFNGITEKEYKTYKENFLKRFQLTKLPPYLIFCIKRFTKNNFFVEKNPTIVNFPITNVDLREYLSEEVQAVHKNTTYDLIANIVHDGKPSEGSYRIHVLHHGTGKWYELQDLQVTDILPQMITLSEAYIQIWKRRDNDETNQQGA
Procedure, shortened: as §1

[5] = biological target: T4, USP4 (UniProt Q13107)
T4 sequence (whole entry): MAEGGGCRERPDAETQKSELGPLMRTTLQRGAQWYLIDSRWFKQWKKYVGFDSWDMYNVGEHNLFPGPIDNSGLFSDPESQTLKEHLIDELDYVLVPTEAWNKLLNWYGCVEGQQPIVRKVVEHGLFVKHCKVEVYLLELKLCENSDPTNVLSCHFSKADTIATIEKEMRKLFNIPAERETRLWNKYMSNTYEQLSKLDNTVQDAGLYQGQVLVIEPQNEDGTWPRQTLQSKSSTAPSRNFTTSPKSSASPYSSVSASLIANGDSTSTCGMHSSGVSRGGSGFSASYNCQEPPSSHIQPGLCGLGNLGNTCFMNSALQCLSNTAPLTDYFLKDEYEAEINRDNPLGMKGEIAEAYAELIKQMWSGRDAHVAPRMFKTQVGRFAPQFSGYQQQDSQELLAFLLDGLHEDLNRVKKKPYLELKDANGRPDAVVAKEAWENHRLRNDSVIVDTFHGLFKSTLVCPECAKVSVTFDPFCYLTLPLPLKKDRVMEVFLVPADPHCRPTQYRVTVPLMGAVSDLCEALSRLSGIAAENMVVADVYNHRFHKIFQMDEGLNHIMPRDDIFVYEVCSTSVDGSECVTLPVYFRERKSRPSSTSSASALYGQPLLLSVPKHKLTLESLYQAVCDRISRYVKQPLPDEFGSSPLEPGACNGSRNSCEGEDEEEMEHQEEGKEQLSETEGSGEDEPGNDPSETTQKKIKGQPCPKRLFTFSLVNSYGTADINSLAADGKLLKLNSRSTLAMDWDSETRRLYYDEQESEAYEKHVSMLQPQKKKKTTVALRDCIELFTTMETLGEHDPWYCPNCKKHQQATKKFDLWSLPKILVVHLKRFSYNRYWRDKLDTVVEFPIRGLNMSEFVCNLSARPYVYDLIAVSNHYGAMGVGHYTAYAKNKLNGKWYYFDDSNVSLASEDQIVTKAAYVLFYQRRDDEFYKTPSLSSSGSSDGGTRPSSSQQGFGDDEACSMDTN
Procedure, shortened: as §1

Measured: log2 ratio of Biotin-Ahx-Ub-VS probe labelling

USP34, sequence (Q70CQ2 whole entry, the tested form may be a part): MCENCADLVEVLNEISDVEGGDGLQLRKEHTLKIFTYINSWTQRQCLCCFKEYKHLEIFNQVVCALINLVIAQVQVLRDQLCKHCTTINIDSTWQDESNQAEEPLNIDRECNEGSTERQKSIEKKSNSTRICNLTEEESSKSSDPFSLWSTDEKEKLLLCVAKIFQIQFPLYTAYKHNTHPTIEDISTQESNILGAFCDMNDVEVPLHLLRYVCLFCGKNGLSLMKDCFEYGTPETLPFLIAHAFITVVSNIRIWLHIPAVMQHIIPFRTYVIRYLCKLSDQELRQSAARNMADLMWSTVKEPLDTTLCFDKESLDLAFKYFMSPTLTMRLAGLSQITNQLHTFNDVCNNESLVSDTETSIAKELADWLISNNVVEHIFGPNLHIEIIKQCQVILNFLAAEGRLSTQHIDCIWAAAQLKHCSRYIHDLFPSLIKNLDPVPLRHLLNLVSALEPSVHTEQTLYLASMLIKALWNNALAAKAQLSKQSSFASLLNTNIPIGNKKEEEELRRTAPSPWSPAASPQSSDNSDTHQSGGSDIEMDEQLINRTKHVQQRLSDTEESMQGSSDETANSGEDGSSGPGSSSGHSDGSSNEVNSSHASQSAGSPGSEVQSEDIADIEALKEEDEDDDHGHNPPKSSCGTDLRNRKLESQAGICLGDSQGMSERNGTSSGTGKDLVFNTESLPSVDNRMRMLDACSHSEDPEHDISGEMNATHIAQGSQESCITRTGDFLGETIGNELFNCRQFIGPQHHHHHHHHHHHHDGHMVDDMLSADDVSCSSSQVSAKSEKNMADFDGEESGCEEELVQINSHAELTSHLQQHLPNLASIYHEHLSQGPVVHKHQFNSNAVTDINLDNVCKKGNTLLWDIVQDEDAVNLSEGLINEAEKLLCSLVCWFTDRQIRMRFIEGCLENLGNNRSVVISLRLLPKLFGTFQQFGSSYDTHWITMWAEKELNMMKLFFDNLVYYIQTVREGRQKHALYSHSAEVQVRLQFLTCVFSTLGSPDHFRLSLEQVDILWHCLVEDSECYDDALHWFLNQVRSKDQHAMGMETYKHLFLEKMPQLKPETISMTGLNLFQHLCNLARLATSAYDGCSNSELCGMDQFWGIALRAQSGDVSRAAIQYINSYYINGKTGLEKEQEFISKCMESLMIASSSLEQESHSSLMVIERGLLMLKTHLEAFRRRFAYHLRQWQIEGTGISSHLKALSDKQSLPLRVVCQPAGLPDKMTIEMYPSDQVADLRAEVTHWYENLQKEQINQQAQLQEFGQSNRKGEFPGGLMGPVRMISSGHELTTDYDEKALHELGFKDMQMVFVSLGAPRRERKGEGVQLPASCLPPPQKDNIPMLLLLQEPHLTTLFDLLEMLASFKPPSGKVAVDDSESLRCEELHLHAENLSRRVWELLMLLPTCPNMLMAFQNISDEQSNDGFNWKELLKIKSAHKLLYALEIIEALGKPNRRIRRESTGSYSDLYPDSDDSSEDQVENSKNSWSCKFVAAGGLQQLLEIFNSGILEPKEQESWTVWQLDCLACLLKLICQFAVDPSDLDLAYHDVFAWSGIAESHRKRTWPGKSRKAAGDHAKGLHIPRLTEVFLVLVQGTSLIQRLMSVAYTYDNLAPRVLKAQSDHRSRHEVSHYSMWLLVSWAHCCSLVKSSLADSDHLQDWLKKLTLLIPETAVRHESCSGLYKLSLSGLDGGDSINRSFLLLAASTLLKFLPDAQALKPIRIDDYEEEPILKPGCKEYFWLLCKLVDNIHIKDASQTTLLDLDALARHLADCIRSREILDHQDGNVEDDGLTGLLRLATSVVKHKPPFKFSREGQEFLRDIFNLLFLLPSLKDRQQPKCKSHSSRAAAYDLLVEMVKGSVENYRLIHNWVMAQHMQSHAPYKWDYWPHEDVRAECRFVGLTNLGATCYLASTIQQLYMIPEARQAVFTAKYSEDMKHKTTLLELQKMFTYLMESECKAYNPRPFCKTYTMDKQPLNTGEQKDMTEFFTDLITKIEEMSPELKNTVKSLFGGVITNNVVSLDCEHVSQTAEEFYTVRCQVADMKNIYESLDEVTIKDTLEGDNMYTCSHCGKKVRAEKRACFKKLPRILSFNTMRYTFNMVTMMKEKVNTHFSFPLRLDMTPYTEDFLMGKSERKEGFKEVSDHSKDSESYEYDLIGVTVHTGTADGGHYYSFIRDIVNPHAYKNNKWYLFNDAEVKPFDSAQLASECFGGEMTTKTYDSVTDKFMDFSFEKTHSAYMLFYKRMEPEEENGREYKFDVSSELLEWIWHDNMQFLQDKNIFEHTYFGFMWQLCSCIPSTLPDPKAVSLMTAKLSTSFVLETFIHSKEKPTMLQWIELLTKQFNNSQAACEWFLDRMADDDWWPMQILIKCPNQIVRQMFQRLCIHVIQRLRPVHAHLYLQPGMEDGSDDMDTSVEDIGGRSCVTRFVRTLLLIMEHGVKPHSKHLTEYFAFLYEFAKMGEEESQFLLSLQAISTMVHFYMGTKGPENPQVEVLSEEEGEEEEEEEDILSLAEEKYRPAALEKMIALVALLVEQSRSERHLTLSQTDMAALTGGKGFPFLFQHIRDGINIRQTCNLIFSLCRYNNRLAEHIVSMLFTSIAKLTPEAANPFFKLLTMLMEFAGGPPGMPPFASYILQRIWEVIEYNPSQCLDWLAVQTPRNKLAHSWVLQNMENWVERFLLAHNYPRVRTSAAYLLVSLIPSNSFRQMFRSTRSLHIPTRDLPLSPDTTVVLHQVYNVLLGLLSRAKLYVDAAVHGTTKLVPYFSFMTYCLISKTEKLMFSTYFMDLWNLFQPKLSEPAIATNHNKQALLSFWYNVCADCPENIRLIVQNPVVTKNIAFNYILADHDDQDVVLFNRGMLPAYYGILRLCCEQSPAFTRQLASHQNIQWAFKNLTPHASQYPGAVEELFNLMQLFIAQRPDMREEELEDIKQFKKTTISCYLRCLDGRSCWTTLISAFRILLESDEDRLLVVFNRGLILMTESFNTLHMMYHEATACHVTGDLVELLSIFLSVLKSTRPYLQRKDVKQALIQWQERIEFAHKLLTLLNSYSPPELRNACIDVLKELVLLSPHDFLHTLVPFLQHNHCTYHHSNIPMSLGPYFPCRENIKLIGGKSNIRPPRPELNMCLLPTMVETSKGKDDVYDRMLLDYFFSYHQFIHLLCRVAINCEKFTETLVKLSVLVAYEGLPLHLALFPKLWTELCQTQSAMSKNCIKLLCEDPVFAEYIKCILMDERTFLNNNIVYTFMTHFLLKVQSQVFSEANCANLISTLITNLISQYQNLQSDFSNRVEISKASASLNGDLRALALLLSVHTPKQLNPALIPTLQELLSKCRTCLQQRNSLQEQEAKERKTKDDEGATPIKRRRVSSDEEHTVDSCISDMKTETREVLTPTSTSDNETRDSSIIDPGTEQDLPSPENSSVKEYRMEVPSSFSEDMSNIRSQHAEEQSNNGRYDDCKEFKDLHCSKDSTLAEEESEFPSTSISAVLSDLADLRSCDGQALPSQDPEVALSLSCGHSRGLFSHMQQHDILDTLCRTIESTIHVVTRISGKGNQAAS

CC(NC(=O)CCl)c1ccc2[nH]ncc2c1 (stereo not given)
inactive: [1] -0.271 | [2] -0.00241 | [3] -0.222 | [4] -0.146 | [5] -0.324
